# Results published in PubChem BioAssay AID1159580 (chemical genetic matrix, 2015).
# Among all 5,500 compounds or so, about 2,000 (36%) were called active. Inconclusive results (about 18%) are left out. The list shows a part of the results. A number with no mark means an inactive call. No stated cut-off is given here; in the data, active means normalized growth mostly below about 0.91 (no sharp cut-off); inconclusive means no clear call, values can overlap the other calls; inactive means mostly above about 0.92.
# Assay: chemical genetic growth profiling, strain panel (AID 1159580);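 further: tested at 20 µM; growth read once vehicle control cultures reached saturation at 30 °C; 1 = growth at the plate median or of vehicle wells; lower values mean less growth of the strain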
# Conditions: S. cerevisiae deletion strains, growth OD
structure (smiles),measurement,setting,value
CC12CCC3C4CCC(=O)C=C4CCC3C1CCC2=O (configuration not stated),normalized growth,"locus YAL013W, strain DEP1, hits give low values",1.01
same,normalized growth,"locus YBR229C, strain ROT2, hits give low values",1.01
same,normalized growth,"locus YDL101C, strain DUN1, hits give low values",1
same,normalized growth,"locus YDR150W, strain NUM1, hits give low values",0.995
same,normalized growth,"locus YEL061C, strain CIN8, hits give low values",1.01
same,normalized growth,"locus YGR078C, strain PAC10, hits give low values",1.01
same,normalized growth,"locus YGR229C, strain SMI1, hits give low values",1.01
same,normalized growth,"locus YHR030C, strain SLT2, hits give low values",0.898
same,normalized growth,"locus YHR087W, strain rtc3, hits give low values",1.03
same,normalized growth,"locus YJR043C, strain POL32, hits give low values",1.02
same,normalized growth,"locus YJR075W, strain HOC1, hits give low values",1.02
same,normalized growth,"locus YLR039C, strain RIC1, hits give low values",0.786 (active)
same,normalized growth,"locus YLR058C, strain SHM2 (second series), hits give low values",1.01
same,normalized growth,"locus YLR085C, strain ARP6, hits give low values",1.02
same,normalized growth,"locus YLR262C, strain YPT6, hits give low values",0.737 (active)
same,normalized growth,"locus YML094W, strain GIM5, hits give low values",0.994
same,normalized growth,"locus YMR219W, strain ESC1, hits give low values",1.01
same,normalized growth,"locus YMR263W, strain SAP30, hits give low values",0.999
same,normalized growth,"locus YMR307W, strain GAS1, hits give low values",0.989
same,normalized growth,"locus YNL153C, strain GIM3, hits give low values",0.991
same,normalized growth,"locus YNL298W, strain CLA4 (second series), hits give low values",1.01
same,normalized growth,"locus YNL322C, strain KRE1, hits give low values",1.02
same,normalized growth,"locus YNR030W, strain Alg12, hits give low values",0.998
same,normalized growth,"locus YOL006C, strain TOP1, hits give low values",0.971
same,normalized growth,"locus YPL055C, strain LGE1, hits give low values",1.02
same,normalized growth,"locus YPL241C, strain CIN2, hits give low values",1.01
same,normalized growth,"locus YPR135W, strain CTF4, hits give low values",0.897
